This is a sample that favours compounds with a hit; in the whole collection about 1.8% have one here.
ugtP null kill: growth inhibition of S. aureus ugtP deletion strain; S. aureus RN4220 ugtP deletion, OD600 growth, 16 h; growth inhibition, % (concentration not given with the values); hit rate 0.54% among 330,000; in the data active means growth inhibition above about 68%;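 further: plate controls were untreated wells for no effect and antibiotic for full effect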
DUSP3 inh: blocks human VHR1 dual specificity phosphatase; P51452; recombinant VHR phosphatase, pNPP absorbance; inhibition, % at 13.3 µM; hit rate 0.52% among 290,000; in the data active means inhibition above about 50%
Target sequence (P51452 whole entry, looked up): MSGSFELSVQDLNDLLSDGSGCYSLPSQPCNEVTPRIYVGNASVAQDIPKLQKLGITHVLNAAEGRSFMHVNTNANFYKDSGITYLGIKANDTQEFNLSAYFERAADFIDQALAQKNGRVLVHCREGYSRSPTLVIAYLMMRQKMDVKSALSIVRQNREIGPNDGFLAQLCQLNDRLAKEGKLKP
PfHsp40 yeast: restores yeast growth despite PfHsp40 toxicity; hit rate 0.68% among 340,000; AID 504582; S. cerevisiae expressing PfHsp40, growth rescue, ATP luminescence; growth rescue, % at 12.5 µM; in the data active means growth rescue above about 28%, passing the limit was not always enough;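 further: yeast W303a lacking pdr1 and pdr3 grown in galactose medium; growth measured after three days at 30 °C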
PrPC TRFRET: reduces human prion protein on the cell surface. inhibition, % at 13.8 µM. cell surface PrPC, TR-FRET read-out. P04156. AID 720596. hit rate 0.43% among 370,000; in the data active means inhibition above about 24%; further: 0% = median of the test wells and 100% = reference compound wells
RN4220 kill: kills Staphylococcus aureus RN4220; S. aureus RN4220 growth, OD600, 16 h; hit rate 0.33% among 330,000; inhibition, % (no concentration beside the values); AID 1259311; in the data active means inhibition above about 85%;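 further: plate controls were untreated cells for no effect and reference antibiotic for full effect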
Numbers without * were called inactive; . = no result given.

SMILES	ugtP null kill	DUSP3 inh	PfHsp40 yeast	PrPC TRFRET	RN4220 kill
Cc1cc(/C=N/n2cnnc2)c(C)n1-c1ccc(OCc2ccc(F)cc2)cc1	.	28	103*	21	.
CCN(CC)C(=O)c1ccc2nc([C@H]3C[C@H](O)[C@@H](CO)O3)[nH]c2c1	.	.	.	-3	.
C[C@]12CCC(=O)C=C1CCC1C2C(O)C[C@@]2(C)C1CC[C@]2(O)C(=O)COC(=O)CCC(=O)O (stereo not given in full)	6	.	.	.	9
CC(=O)c1ccc(NC(=S)Nc2ccc(N3CCOCC3)cc2)cc1	-62	14	0	-3	9
O=C1NCC(Cc2cccc3ccccc23)N(CCc2cc(C(F)(F)F)cc(C(F)(F)F)c2)C1=O (stereo not given)	6	.	.	.	1
COc1cc(C=CC(=O)N2CCN(CC(O)COc3ccccc3)CC2)cc(OC)c1OC (stereo not given)	2	.	.	.	4
Cc1ccc(/C=N/Nc2ccc(C(=O)O)cc2)s1	.	7	123*	-3	.
O=C1c2ccccc2NC(c2ccc(-c3cccc([N+](=O)[O-])c3)o2)N1O (stereo not given)	-25	-20	233*	-10	-7
CC(CN1C2=NCC(C)N2CC1Cc1ccc(O)cc1)NC(=O)CCC1CCCCC1 (stereo not given)	-4	.	.	.	-1
C=CS(=O)(=O)N(Cc1ccccc1Br)C(CO)CC(C)C (stereo not given)	10	.	.	.	14
CCn1c2ccccc2c2cc(C=Nn3c(-c4cc(C)[nH]n4)n[nH]c3=S)ccc21	-4	.	.	.	2
CN1CCN(c2ccc([N+](=O)[O-])c3no[n+]([O-])c23)CC1	98*	-8	5	3	56
CCOC(=O)C1CCN(c2c(C(=O)c3ccccc3)cnc3ccc(Cl)cc23)CC1	100*	9	1	6	55
Oc1ccc(CN2CCCCC2)c2cccnc12	6	4	24	-4	5
O=C(CNc1cccc2ccccc12)NN=Cc1ccccn1	1	.	.	.	1
CC(=O)N1CCN(c2cc3c(cc2F)c(=O)c(C(=O)O)cn3C2CC2)CC1	99*	41	1	1	98*
O=C(CCl)N(c1ccc(Cl)cc1)c1c[nH]c2ccccc12	97*	21	0	3	90*
O=[N+]([O-])c1cc(S(=O)(=O)Nc2ccccc2)ccc1NCc1cccnc1	-7	60*	1	-20	3
Cc1nc2ccc(C(=O)NCc3ccc4c(c3)OCO4)cc2s1	7	-6	589*	1	-1
CCC1OC(=O)C(C)C(OC2C[C@@](C)(OC)C(O)C(C)O2)C(C)C(OC2OC(C)CC(N(C)C)C2O)[C@](C)(O)CC(C)C(=NOCOCCOC)C(C)C(O)[C@]1(C)O (stereo not given in full)	100*	.	.	.	100*
Cc1cc2ccccc2cc1C(=O)c1ccccc1	78	.	1	2	5
Cc1ccc(NC2=CC(=NS(=O)(=O)c3cccs3)c3ccccc3C2=O)cc1C	3	.	.	.	10
CCOC(=O)O[C@]1(C(=O)OCCl)CCC2C3CCC4=CC(=O)C=C[C@]4(C)C3C(O)C[C@@]21C (stereo not given in full)	1	.	.	.	6
CC(C)c1ccc2[nH]c3c(c2c1)CCCC3=NNC(=O)c1ccncc1	-8	.	.	.	-1
O=[N+]([O-])c1cccc(N/N=C/c2cc([N+](=O)[O-])ccc2O)c1	.	26	-1	4	.
SMILES	ugtP null kill	DUSP3 inh	PfHsp40 yeast	PrPC TRFRET	RN4220 kill
CC1(C)c2[nH]c3ccccc3c2CC2C(=O)N(Cc3ccc(F)cc3)C(=O)N21 (stereo not given)	1	.	.	.	0
COc1ccc(Nc2nc(-c3ccccc3O)nc3ccccc23)cc1	94*	.	2	1	61
CC(=NOCc1nc2ccccc2c(=O)n1N=Cc1cc(C)cc([N+](=O)[O-])c1O)c1ccccc1	3	.	.	.	2
Cc1noc(C)c1NC(=O)Nc1ccc2c(c1)CC(=O)N(C(C)CO)CC(C)C(CN(C)CC1CCCCC1)O2 (stereo not given)	0	.	.	.	-1
O=C(COC(=O)c1cccnc1)Nc1ccccc1	1	57*	0	-9	-3
S=C1Cc2ccccc2N1	20	12	0	41*	-16
CN1CCN(c2ccc([N+](=O)[O-])cc2C=NNC(=O)c2cccc([N+](=O)[O-])c2)CC1	8	.	.	.	5
CON=C(C(=O)NC1C(=O)N2C(C(=O)O)=C(COC(C)=O)CSC12)c1csc(N)n1 (stereo not given)	100*	.	.	.	100*
O=C(Cc1ccccc1)N1CCN(CC=Cc2ccccc2)CC1	-7	.	.	.	-3
CC(C)Oc1ccccc1C1CC(=O)Nc2c1c(=O)n(C)c(=O)n2C (stereo not given)	7	59*	.	.	0
O=C(Nc1ccc(N2CCOCC2)cc1)c1cccc(-n2cnnc2)c1	4	53*	0	3	4
COc1ccc(C(=O)CN2C(=O)c3ccccc3S2(=O)=O)cc1	4	24	.	3	3
N=C1SC(c2ccccc2)C(=O)N1c1ncc(Cc2ccccc2Cl)s1 (stereo not given)	90*	3	0	8	81
COc1ccc(C)cc1S(=O)(=O)N1CCN(C(=O)c2ncoc2-c2ccc(C)cc2)CC1	-2	0	-2	0	2
CCOC(=O)C1=Nc2ccccc2C1=[N+]=[N-]	.	-2	33*	19	.
O=C(NCc1ccccc1)C1(C(F)(F)F)CC(=CCCO)CCCO1 (stereo not given)	1	.	.	.	6
CCCn1c(N=Cc2ccc3c(c2)OCO3)nc2ccccc21	21	.	.	.	9
COc1cc2c(cc1NC(=O)C(C)Sc1ccc(NC(C)=O)cc1)oc1ccccc12 (stereo not given)	-13	18	33*	22	-18
CC/C(=N\NC(=O)C1CCCC1)c1ccc(Br)cc1	.	50*	-1	-3	.
CCCC(C(=O)O)N1C(=O)C(=C2C(=O)N(C)c3ccccc32)SC1=S (stereo not given)	-14	.	.	.	14
CCN1C(=O)C2C(C1=O)C(c1ccc(Br)cc1)N1C(=O)c3ccccc3NC(=O)C21 (stereo not given)	-4	.	.	.	5
CC(C)CC(NC(=O)c1nc[nH]c1C(=O)NCCCCCN)C(=O)OCc1ccccc1 (stereo not given)	-15	.	.	.	0
CC(=O)N/C(=N\c1nc(C)cc(C)n1)Nc1ccc2ccccc2c1	.	54*	-1	1	.
COc1cc(/C=N/NC(=O)c2cc[n+]([O-])cc2)cc(OC)c1OC	.	56*	-1	-5	.
COc1ccc(C(=O)CC(=O)C(=O)Nc2cccc(F)c2)cc1	8	-18	39*	4	15
N#C/C(=C(/O)CCl)c1nnc2n1CCCCC2	6	2	-1	-1	8
Oc1c(CN2CCCCC2)ccc2cccnc12	3	.	47*	6	2
